The structures appear in SMILES notation. Hit rate of the full screen: of about 2,200 compounds, about 530 (24%) were called active.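 Rule for the calls: active = inhibition above a set limit at one or more concentrations of the dose series; inactive = inhibition under that limit at every dose.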 Only a sample is shown. Entries that show only a call come without a potency. Potency and affinity values are given separately.

The assay is described as follows: S. Typhimurium nonspecific reporter signal inhibition – Salmonella Typhimurium, GFP fluorescence, counter-screen for PhoP regulon inhibitor project, dose response (AID 2401).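 Note: S. typhimurium with Mg-insensitive nmpC-GFP reporter grown at 10 µM Mg2+; drop in reporter fluorescence reflects general culture growth inhibition.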 The following applies: 4 h; series mostly up to 150 µM.
On to `CC(=O)Nc1cccc(-c2csc(Nc3ccccn3)n2)c1`, for which the molecule was called inactive. On to `c1ccc(Nc2nc3ccccc3[nH]2)nc1`, for which the molecule was called inactive. Next, `Clc1ccc(Cn2ncc3c(NCc4ccco4)ncnc32)c(Cl)c1`: “inactive”. In the case of `Cc1nc2cc(NC(=O)N3CCN(c4ccccn4)CC3)ccc2o1`, the call was inactive. Next, `CC(C)N(Cc1nc(-c2ccccc2)no1)C(=O)CN(C)S(=O)(=O)c1ccccc1`: “inactive”; `COc1ccccc1NCCC(=O)OCC(=O)NC1CCCCCC1`: “inactive”. For the molecule `Cc1ccc(NC(=O)CO/N=C(\N)c2nonc2N)cc1`, the outcome was inactive. For the molecule `O=c1cc(CSc2nc(NCc3ccccc3)c3ccccc3n2)nc2ccc(Cl)cn12`, the outcome was inactive.

Take `N/C(=N\OC(=O)N1c2ccccc2Sc2ccccc21)c1ccccc1`: the molecule was classed as inactive. As to `Cc1cc(C)cc(OC(=O)CS(=O)c2ccc(C(F)(F)F)cc2[N+](=O)[O-])c1` (centres undefined), the outcome was inactive. Next, `CCCOc1ccc(/C=N/O)cc1`: “inactive”; `C=C(C)C1Cc2cc3ccc(=O)oc3cc2O1` (centres undefined): “inactive”. Next, `CCOc1cc(C2Nc3cccc4cccc(c34)N2)ccc1O`: “inactive”; `CC(=O)N/N=C/c1ccc(OCCOc2ccc(Br)cc2)cc1`: “inactive”; `COC(=O)CCC(=O)Nc1ccc(OC)cc1`: “inactive”. Next, `COc1cccc(-n2c(SCc3cc(=O)oc4cc(O)c(O)cc34)nc3ccccc3c2=O)c1`: “inactive”; `O=C(Cn1cnc2scc(-c3ccccc3)c2c1=O)N1CCOCC1`: “inactive”. `COc1ccccc1Nc1nc(-c2c(C)[nH]c3ccccc23)cs1`: the molecule was classed as inactive. For the molecule `N#Cc1c(N)n[nH]c1-c1cc2c([nH]1)CCCC2`, the outcome was inactive. In the case of `Cc1ccc(CNC(=O)Nc2cccs2)cc1`, the call was inactive. Next, `CCc1cccc2c(C#N)cn(CC(=O)NCCOC)c12`: “inactive”; `Cc1nc(N2CCN(Cc3ccccc3)CC2)nc2c1C(=O)CC(C)C2` (centres undefined): “inactive”.

Consider `Cc1cc(C)n(-c2ccc(C(=O)OCC(=O)Nc3ccc([N+](=O)[O-])cc3)cc2)n1`, for which the molecule was classed as inactive.

Regarding `O=C(OCCN1C(=O)c2ccccc2C1=O)c1ccc(S(=O)(=O)N2CCCCCC2)cc1`, the outcome was inactive. Next, `COc1ccc(/C=C2\CN(Cc3ccccc3)C/C(=C\c3ccc(OC)cc3)C2=O)cc1`: “inactive”; `N/C(=N\OC(=O)Nc1ccc(Cl)cc1)c1ncc(C(F)(F)F)cc1Cl`: “inactive”; `COc1cccc(C=NCC(C)N=Cc2cccc(OC)c2O)c1O` (centres undefined): “inactive”. For the molecule `Cn1c(CO)cnc1SCc1ccc([N+](=O)[O-])cc1`, the molecule was classed as inactive. Regarding `Cc1nn(-c2ccccc2)c2sc(-c3n[nH]c(=S)o3)cc12`, the molecule was classed as inactive. Next, `COc1ccc(C(=O)NC(=S)NCc2ccc(-c3nc4ccccc4o3)cc2)cc1OC`: “inactive”. As to `O=C1NC(c2ccc3c(c2)OCO3)Oc2ccccc21` (centres undefined), the call was inactive. Next, `O=C(O)CCC(=O)NCC1OCCc2ccccc21` (centres undefined): “inactive”; `C=CCNc1nnc(Cl)c2ccccc12`: “inactive”.

Regarding `CCCCCCCCOC(=O)C1=C(C)Nc2nnnn2C1c1cccs1` (centres undefined), the outcome was inactive. The value for `CCOC(=O)c1c(/N=C/c2ccc(O)cc2O)sc2c1CCC2` was “inactive”. The value for `O=C(c1ccc(Cl)cc1Cl)C1(n2cncn2)Oc2ccccc2C1O` (centres undefined) was “inactive”; that for `O=C(CCN1CCN(c2ccc(F)cc2)CC1)Nc1ccccc1F` was “inactive”; that for `Cc1sc(NC(=O)c2ccco2)c(CN2CCN(c3ccc(F)cc3)CC2)c1C` was “inactive”.

With `CCOC(=O)c1cc2sc(C)cc2n1CC(=O)NCc1ccc(F)cc1`, the outcome was inactive.

As for `CC(C(=O)Nc1cc([N+](=O)[O-])ccc1Cl)N1CCN(c2ccccc2O)CC1` (centres undefined), the call was inactive. Next, `CC(C)NC(=O)/C(=N\O)c1ccccc1`: “inactive”; `CCOC(=O)C(/C=C(\C#N)C(=O)OCC)=C(/N)N1CCN(c2c(C)cccc2C)CC1`: “inactive”.

On to `O=[N+]([O-])c1ccc(NCCCNS(=O)(=O)c2ccccc2)c(Cl)c1`, for which the call was inactive. Next, `O=S(=O)(Nc1cc(Sc2ncn[nH]2)c(O)c2ccccc12)c1ccccc1`: “inactive”; `Nc1c(-c2ccccc2)cnn1-c1cccc([N+](=O)[O-])c1`: “inactive”.

Consider `CCC(Sc1ncccc1C(=O)OC(C)C)C(=O)N1CCOCC1` (centres undefined), for which the result was inactive. Next, `Cc1ccc(C)n1-c1cc(S(=O)(=O)N2CCOCC2)ccc1N1CCCC1`: “inactive”; `Cc1cc(Nc2ccccc2F)n2ncnc2n1`: “inactive”; `N#Cc1ccc(CSc2nnc(-c3ccncc3)n2CCc2ccccc2)cc1`: “inactive”. Next, `O=C(NN=C1CCN(Cc2ccccc2)CC1)c1cc2ccccc2cc1O`: “inactive”; `C/C(=N\NC(=O)c1ccccc1)c1ccc2c(c1)OCO2`: “inactive”; `CN(C(=S)Nc1ccc(Oc2ccccc2)cc1)c1ccc(O)cc1`: “inactive”. Regarding `CC(C)Cn1c(-c2ccccc2)nc2ccccc2c1=O`, the outcome was inactive. The value for `COC(=O)c1c(C(=O)OC)c(-c2cccc(C)c2)n2c1CS(=O)(=O)C2` was “inactive”. For `NC(=NCCc1c[nH]c2ccccc12)NC(=O)c1ccc(F)cc1`, the molecule was classed as inactive.

With `CC1CCN(c2ccc(NC(=S)NC(=O)c3ccc(-c4cccc([N+](=O)[O-])c4)o3)cc2)CC1`, the result was inactive.

For `CCOc1ccc(-c2noc(CCCC(N)=O)n2)cc1OC`, the molecule was classed as inactive.

Regarding `O=C(CNC(=O)c1ccco1)OCC(=O)c1ccc2c(c1)CCCC2`, the molecule was called inactive. For the molecule `C/C(=N\n1nnnc1Nc1ccccc1)c1ccc(N)cc1`, the result was inactive.

For the molecule `COc1ccc(NC(=O)CSc2nc(C)cs2)cc1OC`, the call was inactive.

For `Cc1cc(NC(=O)c2cnn3cccnc23)no1`, the molecule was called inactive. Next, `c1ccc(CCNc2nc3ccccc3s2)cc1`: “inactive”. The value for `COc1ccc(-c2ccc(-c3noc(-c4cccs4)n3)c(OC)n2)cc1` was “inactive”; that for `COc1ccc(NC(C)C(=O)Nc2ccc(C(C)(C)C)cc2)cc1Cl` (centres undefined) was “inactive”; that for `CC1CCCCN1CCNS(=O)(=O)c1ccc2c(c1)oc(=O)n2C` (centres undefined) was “inactive”.

Regarding `Cc1ccccc1-n1nnnc1Sc1nnnn1-c1ccccc1`, the result was inactive.

Take `C=CCn1c(SCc2c(C(=O)OC)sc(N)c2C(=O)OC)nnc1-c1ccc(Cl)cc1`: the molecule was called inactive. The value for `CSCCC(NC(=O)c1cccc(C)c1)C(=O)OCC(=O)NC(=O)c1cccn1C` (centres undefined) was “inactive”. The value for `COc1ccc(-c2cc(C(=O)O)[nH]n2)cc1OC` was “inactive”; that for `O=C(O)CCc1nn2c3ccccc3n(CC(=O)c3ccccc3)c2nc1=O` was “inactive”. For `COc1ccccc1/C=C1\CCCC2=C1Nc1nnnn1C2c1ccccc1OC` (centres undefined), the molecule was classed as inactive.

Turning to `CCN(CC(=O)N1CCN(Cc2ccccc2)CC1)S(=O)(=O)c1ccc(F)cc1`, the molecule was classed as inactive.

Regarding `S=C(Nc1cccc(Cl)c1)Nc1cccc2cnccc12`, the molecule was called inactive. For the molecule `S=C(NCc1cccnc1)Nc1ccc(Cl)cc1`, the call was inactive. As for `CSC(=NS(=O)(=O)c1ccccc1)SC`, the call was inactive. Next, `CCN(CC)c1ccc(/C=C(\C#N)C(=O)NCc2ccco2)cc1`: “inactive”; `CCOC(=O)C1=C(C)NC(=O)NC1c1c(OCC(=O)N2CCCCC2)ccc2ccccc12` (centres undefined): “inactive”; `O=C(NCCSCc1ccccc1)c1ccc(F)cc1`: “inactive”. Next, `CCOc1ccc(-c2nnc(NC(=O)CCCOc3cccc(C)c3)o2)cc1`: “inactive”; `COc1ccc(Br)cc1C(=O)NCc1cccnc1`: “inactive”; `C=CCNc1sc(C(=O)c2ccc(C)cc2)c(N)c1C#N`: “inactive”. Next, `Cc1ccc(C(=O)NCC(=O)OCC(=O)N2CCCc3ccccc32)cc1`: “inactive”; `CCC(OC(=O)C(NC(=O)c1ccccc1)c1ccccc1)C(=O)Nc1cc(C)on1` (centres undefined): “inactive”; `COc1ccc(-c2nnc(SCC(=O)NCc3ccco3)o2)cc1`: “inactive”. Turning to `CCn1c(SCC(=O)N2CCCCC2)nc(O)cc1=O`, the call was inactive. Take `CC(=O)N1C(=O)C2(C(C#N)=C(N)Oc3c2c(C)nn3-c2ccccc2)c2ccccc21` (centres undefined): the call was inactive. Next, `Oc1ccc(N2CCN(Cc3ccc(OCCCN4CCCCC4)cc3)CC2)cc1`: “inactive”.

For the molecule `O=C(COC(=O)/C=C/c1ccco1)Nc1cccc([N+](=O)[O-])c1`, the molecule was called inactive. Next, `CCc1c(C)c2cc(Cl)c(O)c(CN(C)C)c2oc1=O`: “inactive”; `Cc1[nH]c2ccccc2c1/C=N/Nc1ccc(F)cc1F`: “inactive”; `COc1ccc(-c2[nH]ncc2/C=C(\C#N)C(=O)NC2CC2)cc1`: “inactive”. Next, `N#Cc1nc(Cc2cccc3ccccc23)oc1NCCCN1CCOCC1`: “inactive”; `CCCSc1ncc(Cl)c(C(=O)Nc2ccc(S(=O)(=O)N3CC(C)OC(C)C3)cc2)n1` (centres undefined): “inactive”; `CCn1nc(C(=O)NCc2ccco2)c(Cl)c1Cl`: “inactive”. The value for `CCN(CC)Cc1c[nH]c2c(C(=O)OC)cccc12` was “inactive”.

In the case of `Cc1ccccc1Cn1nc(C)c(NC(=O)c2noc3c2CCc2ccccc2-3)c1C`, the result was inactive. The value for `c1nc(N2CCC3(CC2)OCCO3)c2c3c(sc2n1)CCCC3` was “inactive”. Next, `COCCSc1ccccc1C(=O)NCC1CCCO1` (centres undefined): “inactive”. Regarding `COc1ccccc1Nc1nc(NCc2ccco2)c2ccccc2n1`, the result was inactive. `CCCOc1ccc(C2NC(=S)NC(c3ccccc3)=C2C(=O)Nc2ccc(C)cc2)cc1OC` (centres undefined): the result was inactive. The value for `N#Cc1nc(-c2cccs2)oc1NCCCN1CCOCC1` was “inactive”; that for `COc1ccc(C)cc1NC(=O)C(Sc1nnc(-c2ccncc2)n1-c1ccc(Cl)cc1)c1ccccc1` (centres undefined) was “inactive”. Next, `COc1ccc(OC)c(/C=N/NC(=O)Cc2nc3ccccc3[nH]2)c1`: “inactive”; `Cc1ccc(/C=N/NC(=O)Cn2cnc3ccccc32)o1`: “inactive”. The value for `C=CCn1c(SCCOc2ccc(OC)cc2)nnc1C(C)NC(=O)c1ccc(OC)cc1` (centres undefined) was “inactive”; that for `O=C(CSCc1nc2ccccc2[nH]1)Nc1ccc2ccccc2c1` was “inactive”.

As to `CC(Cl)C(=O)NNc1cccc(Cl)n1` (centres undefined), the result was inactive. Next, `O=S(=O)(c1ccc2c(c1)OCCO2)N1CCN(c2cccc(Cl)c2)CC1`: “inactive”.

Regarding `O=C(CSc1ncn[nH]1)Nc1cccc2ccccc12`, the result was inactive. The value for `COc1ccc(Oc2ccccc2/C=N/O)cc1` was “inactive”; that for `CCCNC(=O)CN(C1CCCCC1)S(C)(=O)=O` was “inactive”; that for `Cc1nnc(SC(C)C(=O)Nc2ccc(S(=O)(=O)N3CCCCCC3)cc2)s1` (centres undefined) was “inactive”. As for `O=S(=O)(/N=C(/Nc1cccc2ccccc12)c1ccccc1)c1cccs1`, the molecule was called inactive. Next, `COc1ccc(-c2ccccc2)cc1NCc1ccccc1C`: “inactive”.

The record behind these values is PubChem BioAssay AID2401 (Southern Research Specialized Biocontainment Screening …, 2010).
